Assay results from PubChem BioAssay (NCATS).
Inconclusive results are not listed. A call without a number means that no potency is given here. Activity calls are given as the source filed them. Unless noted, calls follow the shape of the dose curve; as a rule, active = well fitted curve in the direction sought with a large enough effect; inconclusive = small, poorly fitted or top-dose-only effect, or another doubt; inactive = no such curve, though single readings can be large; an effect the other way counts as inactive or inconclusive.

Assays:
[1] = AP1 Signaling Pathway (AID 357; active = well fitted curve in either direction with a large enough effect, not every such curve was filed as active;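 also: ME-180 reporter cells stimulated with EGF at its EC50 level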)
Outline: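 AP-1-bla ME-180 cells, Opti-MEM + 0.5% dialyzed FBS, plated overnight 37 °C. Cpd titration + EC50 EGF, 5 h 37 °C. CCF4 2.5 h RT; ex 405, em 460/530 ratio → %activity, AC50.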

[2] = biological target: Cytochrome P450 1A2 (Homo sapiens) (UniProt P05177); assay: p450-cyp1a2 (AID 410; calls by dose curve; also: potency is read from the fitted curve at half-maximal effect)
Outline: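 O-Demethylation of luciferin 6' methyl ether by human CYP1A2 is monitored as luciferase luminescence. Substrate sits at Km (100uM); enzyme is 20nM. Values are scaled to 57 uM furafylline as maximal inhibition.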

[3] = NFAT Signaling Pathway (AID 444; active = well fitted curve in either direction with a large enough effect, not every such curve was filed as active;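 also: carbachol stimulus at about its EC50 of 1 µM final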); conditions: Jurkat NFAT-bla M1, carbachol, beta-lactamase ratio, 5 h; at 17.2 µM (top of the series) unless noted
Outline: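 Read-out: CCF4 FRET ratio (460 nm/530 nm) after 1 h RT dye loading, used for %activity and AC50 from titration series. Cells: Jurkat NFAT-β-lactamase/M1 line, treated with compound plus 1 uM carbachol for 5 h, 37 °C.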

[4] = Stat Signaling Pathway (AID 446; active = well fitted curve in either direction with a large enough effect, not every such curve was filed as active;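 also: ME-180 cervical cancer cells given 40 pM IL-6 alongside compound; SIE-controlled beta-lactamase reporter measured as 460/530 nm FRET emission ratio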)
Outline: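 FRET read-out (405 nm excitation, 460/530 nm emission) of a beta-lactamase reporter under a STAT-inducible element in ME-180 cervical carcinoma cells. Cells with compound receive 40 pM IL-6 for 5 h. Values are normalised to AC90 stimulation and AC90 JAK-inhibitor controls.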

[5] = biological target: Mitogen-activated protein kinase 10 (Mus musculus) (UniProt Q61831); assay: JNK3 AlphaScreen Assay (AID 530; active = well fitted curve in either direction with a large enough effect, not every such curve was filed as active;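 also: kinase came from lysate of stimulated human HepG2 cells; signal reports phosphorylation of biotinylated GST-cJun 1-79 at Ser73 with 10 µM ATP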)
Outline: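 qHTS titrations with 15 min compound pre-incubation before adding ATP (10 uM final). Read-out: AlphaScreen of Ser73-phosphorylated biotin-GST-cJun using HepG2 lysate JNK3 activated by IL-1β and TNFα.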

[6] = biological target: 3',5'-cyclic-AMP phosphodiesterase 4B (Homo sapiens) (UniProt Q07343); assay: qHTS Assay for Inhibitors of PDE-IV (AID 607; active = well fitted activation curve with a large enough effect in the main read-out, with a control signal flat, not every such curve was filed as active)
Outline: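 Cell-based read-out of cAMP via a modified cyclic nucleotide-gated channel and membrane potential dye (535/590 nm) in HEK293 cells expressing PDE4 endogenously. Compounds tested up to 22.9 uM final; 100 uM RO 20-1724 reference.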

[7] = qHTS Assay for Lipid Storage Modulators (AID 1519; calls by dose curve); conditions: Drosophila S3 cells, BODIPY lipid droplet/cell ratio, laser cytometry, cells loaded with oleic acid; for activity change, negative = inhibition: at 25.7 µM (top of the series)
Outline: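 Cells seeded at 5,000 per well were treated with compounds over a concentration series and loaded with oleic acid (400 uM, as added). Lipid droplet fluorescence (488 nm excitation, 500-530 nm channel) was read by laser-scanning cytometry and normalized to 20 uM Triacsin C.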

[8] = biological target: Ubiquitin carboxyl-terminal hydrolase 1 (Homo sapiens) (UniProt O94782); assay: Inhibitors of USP1/UAF1: Pilot qHTS (AID 504865);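 also: rhodamine fluorescence freed from ubiquitin-rhodamine substrate followed over time; top concentration of the series differs between compounds; nearly all actives have a fitted effect of over 35% in size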
Outline: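 In 50mM HEPES pH 7.8 containing 0.5mM EDTA, 1mM TCEP, 0.1 mg/ml BSA and 0.01% Tween-20, 1nM USP1/UAF1 is exposed to compound for 15 min, then Ub-Rho (150nM final) is added and fluorescence is read over time.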

[9] = biological target: Luciferin 4-monooxygenase (Photinus pyralis) (UniProt P08659); assay: Biochemical firefly luciferase enzyme assay for NPC (AID 624030);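 also: purified P. pyralis luciferase at 10 nM with luciferin and ATP substrate; nearly all actives have a fitted effect of over 70% in size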
Outline: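 Direct inhibition of firefly luciferase enzyme (10 nM final, 50 mM Tris Acetate) assessed by luminescence within 5 minutes. Percent activity scaled between DMSO and PTC124 positive control, with concentration-effect curves classified by fit quality and response.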

[10] = S16 Schwann cell viability assay (CellTiter-Glo assay) (AID 624031);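 also: native untransfected S16 rat Schwann cells; cellular ATP luminescence as a viability measure; nearly all actives have a fitted effect of over 70% in size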
Outline: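 Concentration-effect curves come from CellTiter-Glo luminescence of S16 rat Schwann cells after 24 h compound exposure. Each reading was normalized to DMSO wells (0%) and wells without cells, and curves were ranked by r2 and response magnitude.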

[11] = S16 Schwann cell PMP22 intronic element beta-lactamase assay (AID 624044; calls by dose curve; also: nearly all actives have a fitted effect of over 15% in size)
Outline: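 Beta-lactamase reporter under a PMP22 intronic regulatory element in stable S16 rat Schwann cells; 24 h compound exposure. 460 nm blue signal normalized between DMSO (0%) and potassium clavulanate, with 535 nm FRET tracking viability; curves classed by r2 and response.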

[12] = qHTS profiling for inhibitors of Plasmodium falciparum proliferation (AID 504749); also: potency is read from the fitted curve at half-maximal effect; as to all read-outs here: nearly all actives have a fitted effect of over 60% in size; conditions: P. falciparum in erythrocytes, SYBR Green DNA, 72 h; for activity, negative = inhibition: at 12.8 µM (top of the series)
Outline: (§1)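 SYBR Green fluorescence of parasite DNA, read after lysis and overnight dark incubation, measured growth over 72 h in erythrocyte culture at 0.3% parasitemia and 2.5% hematocrit. Data normalised to DMSO and 0.29 uM artemisinin, with plate-drift correction.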

C2A = assay: as above; conditions: P. falciparum in erythrocytes, SYBR Green DNA, 72 h; series mostly up to 12.8 µM
Outline: as §1

CP217 = assay: as above; conditions: P. falciparum in erythrocytes, SYBR Green DNA, 72 h; series mostly up to 12.8 µM
Outline: as §1

CP250 = assay: as above; conditions: P. falciparum in erythrocytes, SYBR Green DNA, 72 h; series mostly up to 12.8 µM
Outline: as §1

FAB9 = assay: as above; conditions: P. falciparum in erythrocytes, SYBR Green DNA, 72 h; series mostly up to 12.8 µM
Outline: as §1

JCK = assay: as above; conditions: P. falciparum in erythrocytes, SYBR Green DNA, 72 h; series mostly up to 12.8 µM
Outline: as §1

SC27B = assay: as above; conditions: P. falciparum in erythrocytes, SYBR Green DNA, 72 h; series mostly up to 12.8 µM
Outline: as §1

[13] = biological target: Glucocorticoid receptor (Homo sapiens) (UniProt P04150); assay: GR-GFP Redistribution (AID 450;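 active = compounds whose dose series gives a full or clear partial fitted curve of increased nuclear translocation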; also: potency is read from the fitted curve at half-maximal effect); conditions: U2OS GR-GFP nuclear translocation, laser cytometry, 2 h
[14] = biological target: Glucocorticoid receptor (Homo sapiens) (UniProt P04150); assay: GR-EFC Redistribution (AID 451; calls by dose curve; also: potency is read from the fitted curve at half-maximal effect); conditions: CHO-K1 GR-EFC translocation, beta-gal luminescence, 2 h
Outline: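 Translocation of GR-ED fusion to nuclear EA restores b-gal, read by luminescence after 1 h room-temperature detection. Engineered CHO-K1 biosensor cells, 1,000/well, exposed 2 h at 37 C to titrations up to 46 uM final.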

[15] = measured here: cell count channel max response
[16] = measured here: lipid channel max response

Ubiquitin carboxyl-terminal hydrolase 1 (Homo sapiens), sequence (O94782 whole entry, looked up): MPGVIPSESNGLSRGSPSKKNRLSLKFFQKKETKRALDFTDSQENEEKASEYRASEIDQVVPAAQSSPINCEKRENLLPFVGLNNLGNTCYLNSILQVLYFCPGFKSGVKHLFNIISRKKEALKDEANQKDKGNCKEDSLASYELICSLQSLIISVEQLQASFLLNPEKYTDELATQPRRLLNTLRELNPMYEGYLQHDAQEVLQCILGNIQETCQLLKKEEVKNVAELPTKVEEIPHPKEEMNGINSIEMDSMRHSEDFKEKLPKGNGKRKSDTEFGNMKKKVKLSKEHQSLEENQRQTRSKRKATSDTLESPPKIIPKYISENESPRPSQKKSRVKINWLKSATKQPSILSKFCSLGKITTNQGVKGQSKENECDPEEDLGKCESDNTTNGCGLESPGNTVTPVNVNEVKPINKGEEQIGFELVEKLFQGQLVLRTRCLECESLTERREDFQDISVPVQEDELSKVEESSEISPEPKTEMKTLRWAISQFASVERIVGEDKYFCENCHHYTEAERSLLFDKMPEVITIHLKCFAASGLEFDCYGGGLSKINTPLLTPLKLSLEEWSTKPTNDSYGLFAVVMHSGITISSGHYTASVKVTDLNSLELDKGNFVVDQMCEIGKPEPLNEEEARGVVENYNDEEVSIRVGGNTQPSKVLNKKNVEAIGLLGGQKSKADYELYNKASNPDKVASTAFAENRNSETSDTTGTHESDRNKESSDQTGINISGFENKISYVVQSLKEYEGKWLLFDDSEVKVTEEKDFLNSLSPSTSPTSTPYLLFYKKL
Cytochrome P450 1A2 (Homo sapiens), sequence (P05177 whole entry, looked up): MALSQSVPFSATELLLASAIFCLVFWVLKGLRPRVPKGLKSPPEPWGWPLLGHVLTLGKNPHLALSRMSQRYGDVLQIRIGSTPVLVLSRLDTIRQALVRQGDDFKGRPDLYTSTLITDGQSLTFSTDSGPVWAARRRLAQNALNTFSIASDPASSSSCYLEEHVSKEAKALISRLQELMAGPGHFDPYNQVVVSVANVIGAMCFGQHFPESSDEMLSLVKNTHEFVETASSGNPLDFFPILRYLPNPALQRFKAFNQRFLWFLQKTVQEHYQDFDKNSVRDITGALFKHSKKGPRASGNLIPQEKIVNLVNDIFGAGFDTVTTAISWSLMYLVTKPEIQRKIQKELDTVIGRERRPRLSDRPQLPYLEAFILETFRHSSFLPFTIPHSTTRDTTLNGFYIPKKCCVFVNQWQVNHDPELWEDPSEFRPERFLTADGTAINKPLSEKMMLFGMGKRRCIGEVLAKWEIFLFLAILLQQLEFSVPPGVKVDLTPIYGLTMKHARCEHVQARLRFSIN
3',5'-cyclic-AMP phosphodiesterase 4B (Homo sapiens), sequence (Q07343 whole entry, looked up): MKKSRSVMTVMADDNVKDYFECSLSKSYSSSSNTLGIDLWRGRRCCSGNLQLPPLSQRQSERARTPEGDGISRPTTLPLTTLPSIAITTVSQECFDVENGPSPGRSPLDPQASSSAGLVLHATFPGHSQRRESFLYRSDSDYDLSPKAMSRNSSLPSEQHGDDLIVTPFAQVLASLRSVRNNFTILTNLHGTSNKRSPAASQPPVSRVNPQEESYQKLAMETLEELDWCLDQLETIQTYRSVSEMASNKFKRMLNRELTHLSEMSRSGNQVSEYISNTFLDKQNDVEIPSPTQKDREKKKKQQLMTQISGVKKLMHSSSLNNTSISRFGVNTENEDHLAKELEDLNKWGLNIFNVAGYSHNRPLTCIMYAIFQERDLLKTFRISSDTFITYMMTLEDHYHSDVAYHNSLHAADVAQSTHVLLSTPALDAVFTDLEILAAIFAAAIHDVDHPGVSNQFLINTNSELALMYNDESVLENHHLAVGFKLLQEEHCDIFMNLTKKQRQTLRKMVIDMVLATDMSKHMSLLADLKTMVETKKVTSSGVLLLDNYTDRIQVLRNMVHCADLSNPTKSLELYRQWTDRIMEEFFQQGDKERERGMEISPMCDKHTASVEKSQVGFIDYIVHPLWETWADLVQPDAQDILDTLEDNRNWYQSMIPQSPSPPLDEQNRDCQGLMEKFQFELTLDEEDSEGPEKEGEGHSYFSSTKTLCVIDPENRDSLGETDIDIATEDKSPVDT
Luciferin 4-monooxygenase (Photinus pyralis), sequence (P08659 whole entry, looked up): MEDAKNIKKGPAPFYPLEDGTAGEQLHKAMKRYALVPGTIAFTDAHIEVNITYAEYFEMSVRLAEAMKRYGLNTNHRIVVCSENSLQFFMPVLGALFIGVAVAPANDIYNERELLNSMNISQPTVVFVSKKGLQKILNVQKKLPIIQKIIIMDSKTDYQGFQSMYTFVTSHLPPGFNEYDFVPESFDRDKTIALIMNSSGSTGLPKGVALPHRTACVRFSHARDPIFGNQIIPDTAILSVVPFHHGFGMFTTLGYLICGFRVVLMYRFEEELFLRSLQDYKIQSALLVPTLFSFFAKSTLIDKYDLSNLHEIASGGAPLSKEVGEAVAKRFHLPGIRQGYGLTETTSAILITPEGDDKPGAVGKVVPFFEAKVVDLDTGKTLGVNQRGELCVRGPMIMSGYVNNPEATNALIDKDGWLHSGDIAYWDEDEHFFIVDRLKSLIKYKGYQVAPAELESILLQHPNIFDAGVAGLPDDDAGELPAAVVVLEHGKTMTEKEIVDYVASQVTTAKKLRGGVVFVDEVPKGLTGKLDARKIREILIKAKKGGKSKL
Glucocorticoid receptor (Homo sapiens), sequence (P04150 whole entry, looked up, the tested form may be a part): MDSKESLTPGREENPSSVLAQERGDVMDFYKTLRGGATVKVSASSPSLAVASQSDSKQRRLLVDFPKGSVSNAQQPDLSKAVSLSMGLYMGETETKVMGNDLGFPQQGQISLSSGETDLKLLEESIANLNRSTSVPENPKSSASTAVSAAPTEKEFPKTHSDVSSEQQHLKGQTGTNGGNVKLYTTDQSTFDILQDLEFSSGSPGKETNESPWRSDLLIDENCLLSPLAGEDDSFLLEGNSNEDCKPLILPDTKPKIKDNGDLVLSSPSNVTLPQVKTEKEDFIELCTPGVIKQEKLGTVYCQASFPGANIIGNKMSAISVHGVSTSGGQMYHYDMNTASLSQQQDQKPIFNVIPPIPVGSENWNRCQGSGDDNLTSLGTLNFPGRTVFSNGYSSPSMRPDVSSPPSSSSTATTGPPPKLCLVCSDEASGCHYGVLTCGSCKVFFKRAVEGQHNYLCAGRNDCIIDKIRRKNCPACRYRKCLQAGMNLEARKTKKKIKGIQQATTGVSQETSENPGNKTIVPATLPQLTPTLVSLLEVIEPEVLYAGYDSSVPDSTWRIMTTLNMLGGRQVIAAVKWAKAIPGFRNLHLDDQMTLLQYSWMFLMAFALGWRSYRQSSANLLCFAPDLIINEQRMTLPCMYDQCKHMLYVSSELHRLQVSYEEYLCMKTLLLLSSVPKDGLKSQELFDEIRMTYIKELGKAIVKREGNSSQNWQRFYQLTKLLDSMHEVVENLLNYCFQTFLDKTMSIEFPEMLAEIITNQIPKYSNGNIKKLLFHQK

With `CCOC(=O)C1=C(C)NC(C)=C(C(=O)OC)[C@@H]1c1cccc([N+](=O)[O-])c1` the outcome [1] was “inactive”, the Potency [2] was 15.8 µM (active) and the activity change, negative = inhibition [3] was -23.9% (inactive). For the same compound, the outcome [4] was “inactive”, the Potency [5] was “inactive” and the outcome [6] was “inactive”. The activity change, negative = inhibition [7] was 0.673% (inactive), the max response [7, 15] was -15% and the max response [7, 16] was -22.2%. The Potency [8] was “inactive”.

With `COc1c(O[C@H]2O[C@@H](CO)[C@@H](O)[C@@H](O)[C@@H]2O)cc2c(c1OC)-c1ccc(SC)c(=O)cc1[C@H](NC(C)=O)CC2` the outcome [1] was “inactive”, the Potency [2] was “inactive” and the activity change, negative = inhibition [3] was 5.96% (inactive). The outcome [4] was “inactive”, the Potency [5] was “inactive” and the outcome [6] was “inactive”. The activity change, negative = inhibition [7] was -1.68% (inactive), the max response [7, 15] was 3.12% and the max response [7, 16] was 2.91%. The Potency [8] was “inactive”, the Potency [9] was “inactive” and the outcome [10] was “inactive”. The Potency [11] was “inactive”, the activity, negative = inhibition ([12]; parasite line A) was 5.35% (inactive) and the activity, negative = inhibition ([12]; parasite line B) was 4.25% (inactive). The Potency (C2A) was “inactive”, the Potency (CP217) was “inactive” and the Potency (CP250) was “inactive”. The Potency (FAB9) was “inactive”, the Potency (JCK) was “inactive” and the Potency (SC27B) was “inactive”.

With `C[C@]12CC[C@@H]3C(=CCc4cc(O)ccc43)[C@@H]1CCC2=O` the outcome [1] was “inactive”, the Potency [2] was 10 µM (active) and the activity change, negative = inhibition [3] was 1.57% (inactive). The Potency [13] was > 20.6 µM (inactive), the Potency [14] was > 20.6 µM (inactive) and the Potency [5] was “inactive”. For the same compound, the outcome [6] was “inactive”, the activity change, negative = inhibition [7] was -4.32% (inactive) and the max response [7, 15] was -14.4%. For the same compound, the max response [7, 16] was -15.4% and the Potency [8] was “inactive”.

In the case of `NC(=O)c1ccc[n+]([C@@H]2O[C@H](COP(=O)([O-])OP(=O)(O)OC[C@H]3O[C@@H](n4cnc5c(N)ncnc54)[C@@H](O)[C@@H]3O)[C@@H](O)[C@@H]2O)c1`, the outcome [1] is reported as “inactive”, the Potency [2] is reported as “inactive” and the activity change, negative = inhibition [3] is reported as 1.83% (inactive). The outcome [4] was “inactive”, the Potency [5] was “inactive” and the outcome [6] was “inactive”. The activity change, negative = inhibition [7] was -1.1% (inactive), the max response [7, 15] was -9.17% and the max response [7, 16] was -22.7%. The Potency [8] was “inactive”, the Potency [9] was “inactive” and the Potency [11] was “inactive”. For the same compound, the activity, negative = inhibition ([12]; parasite line A) was 0.56% (inactive), the activity, negative = inhibition ([12]; parasite line B) was 2.43% (inactive) and the Potency (C2A) was “inactive”. For the same compound, the Potency (CP217) was “inactive”, the Potency (CP250) was “inactive” and the Potency (FAB9) was “inactive”. For the same compound, the Potency (JCK) was “inactive” and the Potency (SC27B) was “inactive”.

With `CCC[C@@H]1O[C@@H]2C[C@@H]3[C@H]4CCC5=CC(=O)C=C[C@@]5(C)[C@H]4[C@H](O)C[C@@]3(C)[C@@]2(C(=O)CO)O1` the outcome [1] was “inactive”, the Potency [2] was “inactive” and the activity change, negative = inhibition [3] was -1.55% (inactive). For the same compound, the outcome [4] was “inactive”, the Potency [5] was “inactive” and the outcome [6] was “inactive”. For the same compound, the activity change, negative = inhibition [7] was -3% (inactive), the max response [7, 15] was 4.44% and the max response [7, 16] was -2.78%. The Potency [8] was “inactive”, the Potency [9] was “inactive” and the Potency [11] was “inactive”. The Potency ([12]; parasite line A) was 11.2 µM (active), the Potency ([12]; parasite line B) was 11.2 µM (active) and the Potency (CP217) was 10 µM (active). For the same compound, the Potency (CP250) was 11.2 µM (active).

In the case of `NC(=O)c1cc[n+](CC2=C(C(=O)[O-])N3C(=O)[C@@H](NC(=O)Cc4cccs4)[C@@H]3SC2)cc1`, the outcome [1] is reported as “inactive”, the Potency [2] is reported as “inactive” and the activity change, negative = inhibition [3] is reported as -11% (inactive). The outcome [4] was “inactive”, the Potency [5] was “inactive” and the outcome [6] was “inactive”. For the same compound, the activity change, negative = inhibition [7] was -1.16% (inactive), the max response [7, 15] was -15% and the max response [7, 16] was -16.9%. For the same compound, the Potency [8] was “inactive”, the Potency [9] was “inactive” and the outcome [10] was “inactive”. The Potency [11] was “inactive”, the activity, negative = inhibition ([12]; parasite line A) was -3.3% (inactive) and the activity, negative = inhibition ([12]; parasite line B) was 1.86% (inactive). For the same compound, the Potency (C2A) was “inactive”, the Potency (CP217) was “inactive” and the Potency (CP250) was “inactive”. The Potency (FAB9) was “inactive”, the Potency (JCK) was “inactive” and the Potency (SC27B) was “inactive”.

In the case of `C[C@H](C(=O)O)c1cccc(Oc2ccccc2)c1`, the outcome [1] is reported as “inactive”, the Potency [2] is reported as “inactive” and the activity change, negative = inhibition [3] is reported as 4.26% (inactive). The outcome [4] was “inactive”, the Potency [5] was “inactive” and the activity change, negative = inhibition [7] was 0.849% (inactive). The max response [7, 15] was 0.75%, the max response [7, 16] was -2.59% and the Potency [8] was “inactive”. The Potency [9] was “inactive”, the Potency [11] was “inactive” and the activity, negative = inhibition ([12]; parasite line A) was 2.84% (inactive). For the same compound, the activity, negative = inhibition ([12]; parasite line B) was 14.9% (inactive), the Potency (C2A) was “inactive” and the Potency (CP217) was “inactive”. For the same compound, the Potency (CP250) was “inactive”, the Potency (FAB9) was “inactive” and the Potency (JCK) was “inactive”. For the same compound, the Potency (SC27B) was “inactive”.

In the case of `CC(=O)[C@H]1CC[C@@H]2[C@H]3CC=C4C[C@@H](O)CC[C@]4(C)[C@H]3CC[C@]12C`, the outcome [1] is reported as “inactive”, the Potency [2] is reported as “inactive” and the activity change, negative = inhibition [3] is reported as 3.47% (inactive). For the same compound, the outcome [4] was “inactive”, the Potency [5] was “inactive” and the outcome [6] was “inactive”. The activity change, negative = inhibition [7] was -2.95% (inactive), the max response [7, 15] was -11.5% and the max response [7, 16] was -15.2%. For the same compound, the Potency [8] was “inactive”.

In the case of `CO[C@]1(NC(=O)C2SC(=C(C(N)=O)C(=O)O)S2)C(=O)N2C(C(=O)O)=C(CSc3nnnn3C)CS[C@H]21` (stereo partly drawn), the outcome [1] is reported as “inactive”, the Potency [2] is reported as “inactive” and the activity change, negative = inhibition [3] is reported as 13.4% (inactive). For the same compound, the outcome [4] was “inactive”, the Potency [5] was “inactive” and the outcome [6] was “inactive”. The activity change, negative = inhibition [7] was 0.935% (inactive), the max response [7, 15] was 0.185% and the max response [7, 16] was 1.63%. The Potency [9] was “inactive”, the outcome [10] was “inactive” and the Potency [11] was “inactive”. The activity, negative = inhibition ([12]; parasite line A) was -5.23% (inactive), the activity, negative = inhibition ([12]; parasite line B) was -0.327% (inactive) and the Potency (C2A) was “inactive”. The Potency (CP217) was “inactive”, the Potency (CP250) was “inactive” and the Potency (FAB9) was “inactive”. The Potency (JCK) was “inactive” and the Potency (SC27B) was “inactive”.
